Source: PubChem BioAssay
KB-V1 cytotox: qHTS assay for MDR1-selective chemotherapeutics: Primary screen using the drug-selected MDR subline cells KB-V1; KB-V1 MDR cells viability, CellTiter-Glo, 72 h; Potency, µM (doses to about 46.1 µM), actives largely listed as cytotoxic; hit rate 3.4% among 400,000; AID 1347076, 2019; note: % is set by controls: 0 for no effect and ±100 for the full control effect; nearly all actives have a fitted effect of over 60% in size
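Cytotoxicity via CellTiter-Glo luminescence after 72 h compound exposure at 37 degrees C. Cells: drug-selected KB-V1 line, DMEM phenol-red free plus 10% FBS. Compounds tested at multiple concentrations; normalized data fitted to concentration-effect curves.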
MCF10A rerep: A quantitative high throughput screen for small molecules that induce DNA re-replication in MCF 10a normal breast cells | MCF 10A DNA re-replication, Hoechst nuclear intensity, 48 h | Potency, µM (top dose mostly 46.1 µM), inactives show at the top dose activity, positive = re-replication, most hits filed as activators | hit rate 2.9% among 350,000; note: % of control where 0% means no effect; nearly all actives have a fitted effect of over 50% in size
KB-3-1 cytotox: qHTS assay for MDR1-selective chemotherapeutics: Primary screen using the parental adenocarcinoma cell KB-3-1 | KB-3-1 viability, CellTiter-Glo ATP luminescence, 72 h | AID 1347075, 2019 | Potency, µM (highest dose often 46.1 µM), actives largely listed as cytotoxic | hit rate 1.4% among 400,000; note: % is set by controls: 0 for no effect and ±100 for the full control effect; nearly all actives have a fitted effect of over 60% in size
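Viability of parental KB-3-1 cells, measured by CellTiter-Glo luminescence, followed a 72 h incubation at 37 °C with pinned compounds in phenol-red-free DMEM containing 10% FBS.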
PINK1 expr mod: A Quantitative High throughput Screen to Identify Chemical Modulators of PINK1 Expression. PINK1 immunofluorescence, high-content cytometry, 24 h. hit rate 0.2% among 410,000. AID 624263, 2012. Potency, µM (titrated, usually from 76.6 µM), for the others: at the highest dose activation (PINK1 increase), usual class: activators; active = well fitted activation curve with a large enough effect; inconclusive = small, poorly fitted or top-dose-only effect; cell line not stated here; note: % of control where 0% means no effect; nearly all actives have a fitted effect of over 65% in size
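Compound titrations (5 concentrations, 24 h) on a stable cell line; DMSO and CCCP controls. Endpoint: fixed-cell PINK1 immunofluorescence with mitochondrial, cell and nuclear markers, scanned by microplate cytometer.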
SW480 rerep: A quantitative high throughput screen for small molecules that induce DNA re-replication in SW480 colon adenocarcinoma cells | hit rate 1.8% among 340,000 | SW480 DNA re-replication, Hoechst DNA content imaging, 48 h | Potency, µM (titrated, usually from 46.1 µM), without a hit: top-dose re-replication activation, hits mostly activators; note: % of control where 0% means no effect; nearly all actives have a fitted effect of over 55% in size
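SW480 cells exposed to compounds for 48 hr at 37 C, 5% CO2, then Hoechst-stained 40 min. Nuclear DNA content imaged by fluorescence scanning (405 nm excitation, 500-530 nm emission); re-replication scored as increased high-intensity nuclei.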
Starred values were filed as active, the others as inactive; ! = not active in a repeat; [ ] = remark or other dose. An excerpt weighted towards active compounds, which were near 6.7% of everything screened. Unless noted, calls come from the whole dose curve; as a rule, active = well fitted curve in the direction sought with a large enough effect; inconclusive = small, poorly fitted or top-dose-only effect, or another doubt; inactive = no such curve, though single readings can be large; an effect the other way counts as inactive or inconclusive. Potency is the fitted concentration of half-maximal effect.

Results for COc1ccc(C)cc1NC(=O)Cn1cc(S(=O)(=O)N2CCC(C)CC2)c2ccccc2c1=O ?
KB-V1 cytotox: inactive; KB-3-1 cytotox: inactive; PINK1 expr mod: 0%

Results for O=C(C1CCC1)N(CCc1ccccc1)Cc1nc2ccccc2c(=O)[nH]1 ?
KB-V1 cytotox: inactive; MCF10A rerep: 15%; KB-3-1 cytotox: inactive; PINK1 expr mod: 3%; SW480 rerep: -2%[9.22 µM]

Results for Cc1sc2nc(SCC(=O)C(C)(C)C)n(Cc3ccco3)c(=O)c2c1C ?
KB-V1 cytotox: 2.6µM*; MCF10A rerep: 5.8µM*; KB-3-1 cytotox: inconclusive; PINK1 expr mod: inconclusive; SW480 rerep: 5.8µM*

What do the screens show for `COc1ccc(NC(=O)c2oc3ccccc3c2C)c(OC)c1`?
KB-V1 cytotox: 21µM*; MCF10A rerep: -1%; KB-3-1 cytotox: inconclusive; PINK1 expr mod: -6%[38.3 µM]; SW480 rerep: 0%

How did COc1ccccc1CNC(=O)Cc1ccc(Br)cc1 do in these assays?
KB-V1 cytotox: 23µM*; MCF10A rerep: inconclusive; KB-3-1 cytotox: inactive; PINK1 expr mod: 3%

What do the screens show for `C=CCN=c1scc(-c2ccccc2)n1/N=C/c1ccccn1`?
KB-V1 cytotox: 7.3µM*!; MCF10A rerep: inconclusive; KB-3-1 cytotox: 1.5µM*!; PINK1 expr mod: 0%; SW480 rerep: inconclusive

Results for Cc1cccc(CSc2nc(-c3cccs3)ccc2C#N)c1 ?
KB-V1 cytotox: inactive; KB-3-1 cytotox: inactive; PINK1 expr mod: 7%

What do the screens show for `Cc1nn(-c2ccccc2)c(N)c1N=Nc1ccc2ccccc2c1`?
KB-V1 cytotox: inactive; MCF10A rerep: 15%; KB-3-1 cytotox: inconclusive; PINK1 expr mod: 5%; SW480 rerep: 12%

How did CC(C)CCN1CC(O)=C(c2nc3ccccc3[nH]2)C1=N do in these assays?
KB-V1 cytotox: 10µM*; MCF10A rerep: 23%; KB-3-1 cytotox: inactive; PINK1 expr mod: -2%[38.3 µM]; SW480 rerep: 17%

What do the screens show for `Cc1ccccc1OCc1nnc(SCC(=O)Nc2ccc3c(c2)OCO3)n1C`?
KB-V1 cytotox: inactive; MCF10A rerep: inconclusive; KB-3-1 cytotox: inactive; PINK1 expr mod: 0%[38.3 µM]; SW480 rerep: -10%

How did O=C(OC1CCCCC1)c1ccc(NC(=O)c2ccco2)cc1 do in these assays?
KB-V1 cytotox: inactive; MCF10A rerep: 15µM*; KB-3-1 cytotox: inactive; PINK1 expr mod: 16%; SW480 rerep: 11%

How did C[C@H](CO)N1C[C@H](C)[C@@H](CN(C)C(=O)Nc2ccccc2)Oc2c(NS(=O)(=O)c3cn(C)cn3)cccc2C1=O do in these assays?
KB-V1 cytotox: inactive; MCF10A rerep: inconclusive; KB-3-1 cytotox: inactive; PINK1 expr mod: -1%; SW480 rerep: 0%

What do the screens show for `O=C(CCCN=C1NS(=O)(=O)c2ccccc21)OCC(=O)c1ccc(F)cc1`?
KB-V1 cytotox: inconclusive; MCF10A rerep: 0%; KB-3-1 cytotox: inactive; PINK1 expr mod: -3%; SW480 rerep: -35%

What do the screens show for `COc1ccc(NS(=O)(=O)c2ccc(NC(=O)c3ccc(N(C)S(C)(=O)=O)cc3)cc2)c(OC)c1`?
KB-V1 cytotox: inactive; MCF10A rerep: 15%; KB-3-1 cytotox: 4.6µM*; PINK1 expr mod: inconclusive; SW480 rerep: -84%

What do the screens show for `COc1ccc2[nH]cc(CCNC(=O)c3ccc4ccccc4n3)c2c1`?
KB-V1 cytotox: inactive; MCF10A rerep: 15µM*; KB-3-1 cytotox: inactive; PINK1 expr mod: 0%; SW480 rerep: -64%

Results for CC(=O)OCC1=C(C(=O)O)N2C(=O)[C@@H](NC(=O)Cc3ccccc3)[C@H]2SC1 ?
KB-V1 cytotox: inactive; MCF10A rerep: 10%; KB-3-1 cytotox: inactive; PINK1 expr mod: 0%; SW480 rerep: -6%

How did CCCC1NC(=O)c2cc3ccccc3cc2-n2c1nc1cc(Cl)ccc1c2=O (centres undefined) do in these assays?
KB-V1 cytotox: 12µM*; KB-3-1 cytotox: 18µM*; PINK1 expr mod: 4%

How did O=c1oc2ccc3ccccc3c2cc1-c1nc2ccccc2o1 do in these assays?
KB-V1 cytotox: inactive; MCF10A rerep: inconclusive; KB-3-1 cytotox: inactive; PINK1 expr mod: 24%[38.3 µM]; SW480 rerep: 18µM*

Results for O=C1/C(=C/c2ccncc2)SC(=S)N1Nc1ccccc1 ?
KB-V1 cytotox: inactive; MCF10A rerep: inconclusive; KB-3-1 cytotox: inactive; PINK1 expr mod: 8%; SW480 rerep: inconclusive

How did O=C(NCCCN1CCN(c2ccccc2)CC1)c1nnc(Cc2ccc(F)cc2)o1 do in these assays?
KB-V1 cytotox: inactive; KB-3-1 cytotox: inactive; PINK1 expr mod: 4%

What do the screens show for `O=C(CCl)Nc1ccc(S(=O)(=O)NC2=NCCCCC2)cc1`?
KB-V1 cytotox: 16µM*; MCF10A rerep: 21µM*; KB-3-1 cytotox: 15µM*; PINK1 expr mod: -2%; SW480 rerep: inconclusive

How did CCCCCCCCCC[n+]1ccc(/C=C/c2c(C)[nH]c3ccccc23)cc1 do in these assays?
KB-V1 cytotox: inconclusive; KB-3-1 cytotox: 1.3µM*

What do the screens show for `O=C1C=CC(=O)N1c1ccc2c(c1)C(NC(=O)C(F)(F)F)c1ccccc1-2` (centres undefined)?
MCF10A rerep: inconclusive; PINK1 expr mod: 9%; SW480 rerep: 8.2µM*

How did O=C(Nc1nnc(SCc2ccc(F)cc2)s1)c1cccnc1Cl do in these assays?
KB-V1 cytotox: inactive; MCF10A rerep: 1%; KB-3-1 cytotox: inactive; PINK1 expr mod: 0%; SW480 rerep: -45%

How did Cc1ccc(-c2cc(C(=O)N/N=C/c3ccccc3O)n[nH]2)o1 do in these assays?
KB-V1 cytotox: inconclusive; MCF10A rerep: 18µM*; KB-3-1 cytotox: inconclusive; PINK1 expr mod: 13%; SW480 rerep: 3.3µM*

What do the screens show for `COc1ccc2c(c1)-c1c(ssc1=S)C(C)(C)N2C(=O)CSC1=NCCS1`?
KB-V1 cytotox: inactive; MCF10A rerep: 0%; KB-3-1 cytotox: inactive; PINK1 expr mod: -1%; SW480 rerep: 6%

What do the screens show for `COc1cccc(C(NC(C)=O)c2ccc3cccnc3c2O)c1` (centres undefined)?
KB-V1 cytotox: inactive; MCF10A rerep: inconclusive; KB-3-1 cytotox: 3.7µM*; PINK1 expr mod: 0%; SW480 rerep: 0.65µM*

Results for O=C(/C=C/c1c(F)cccc1Cl)Nc1ccc(S(=O)(=O)Nc2ncccn2)cc1 ?
KB-V1 cytotox: inactive; MCF10A rerep: -9%; KB-3-1 cytotox: inactive; PINK1 expr mod: 0%; SW480 rerep: inconclusive

How did Cc1ccc(NC(=O)C(CC(C)C)N2Cc3ccccc3C2=O)cc1F (centres undefined) do in these assays?
KB-V1 cytotox: inactive; KB-3-1 cytotox: inactive; PINK1 expr mod: 0%

What do the screens show for `O=C(Nc1ccc2c(c1)OCCO2)c1ccccc1Cl`?
KB-V1 cytotox: inactive; KB-3-1 cytotox: inactive; PINK1 expr mod: 1%

What do the screens show for `CCOc1ccc(Br)cc1C1=NN(C(C)=O)C(c2ccc([N+](=O)[O-])s2)O1` (centres undefined)?
KB-V1 cytotox: inactive; MCF10A rerep: inconclusive; KB-3-1 cytotox: inconclusive; PINK1 expr mod: -2%; SW480 rerep: 8.2µM*

What do the screens show for `Cc1cccc(/C=N/Nc2cc(N3CCOCC3)nc(N3CCOCC3)n2)c1`?
KB-V1 cytotox: 15µM*; MCF10A rerep: inconclusive; KB-3-1 cytotox: inconclusive; PINK1 expr mod: 17%; SW480 rerep: 2.1µM*
